Measurements reported in PubChem BioAssay (Tox21).
“And” between values parts separate entries of the source, which are not always exact repeats. Equal values may be shown once. The source made the active and inactive calls. A call without a number means that no potency is given here. The call rests on the fitted dose curve; in most records, active means well fitted activation curve with a large enough effect in the repeat runs; inconclusive means weak or mixed curves; inactive means flat fitted curve, though single readings scatter.

Test: Caspase-3/7 induction in CHO-K1 cells by small molecules, qHTS assay (AID 1346980); further: nearly all actives have a fitted effect of over 15% in size
Details: CHO-K1 caspase-3/7 induction, Caspase-Glo luminescence, 17 h; series mostly up to 92.4 µM
Description: National Center for Advancing Translational Sciences [NCATS]
NIH Chemical Genomics Center [NCGC]
U.S. Environmental Protection Agency [EPA]
National Institutes of Environmental Health Sciences [NIEHS]
National Toxicology Program [NTP]
Apoptosis is a process of programmed cell death and plays a central role in the development of multicellular organisms. It is a highly regulated process and induces cell death by activating caspases, which are the members of cysteine aspartic acid-specific protease (caspase) family. Caspases involved in apoptosis are classified by their mechanism of action as initiator caspases (caspase-2, -8, -9 and -10) and executioner caspases (caspase-3, -6, and -7). Inhibition of apoptosis results in number of cancers, autoimmune diseases, inflammatory diseases and viral infection. To identify small molecule compounds that induce apoptosis, a homogeneous, luminescent Caspase-Glo 3/7 assay was used. Wild type CHO-K1 cells were used to screen Tox21 libraries for identifying caspase-3/7 activity inducers.
CHO-K1 cells were dispensed at 1,500 per well in 5uL of culture medium into white solid bottom 1536-well plates (Corning Life Sciences, Corning, NY) using a Multidrop Combi (Thermo Scientific, Waltham, MA) dispenser. The assay plates were incubated at 37 C and 5% CO2 for 5hr, and then 23nL of compounds dissolved in DMSO and positive control were transferred using a Pintool station (Wako, San Diego, CA). The assay plates were incubated at 37C and 5% CO2 for 17hr. For caspase-3/7 activity read, 4uL of Caspase-Glo 3/7 reagent (Promega Corporation, Madison, WI) was added to each well of the assay plates using Flying Reagent Dispenser (FRD, Aurora Discovery, San Diego, CA) and incubated the assay plates at room temperature for 30min. The luminescence signal was quantified using a ViewLux plate reader (Perkin Elmer, Shelton, CT).
Potency means the concentration at half of the fitted maximal effect.

SMILES | Potency
Cc1ccc(-c2cc(C(F)(F)F)nn2-c2ccc(S(N)(=O)=O)cc2)cc1 | inactive
Nc1nc2ccccc2[nH]1 | inactive
O=C1NCC2(CCN(CCc3ccccc3)CC2)O1 | inactive
CCC(C)(C)C(=O)O[C@H]1C[C@@H](C)C=C2C=C[C@H](C)[C@H](CC[C@@H]3C[C@@H](O)CC(=O)O3)[C@H]21 | inactive
CC(C)CCCCCCc1ccc(O)cc1 | 24.8 µM (active)
O=C(OCc1ccccc1)c1ccc(O)cc1 | inactive
CC(C)(c1ccccc1)c1ccc(Nc2ccc(C(C)(C)c3ccccc3)cc2)cc1 | inactive
CCCCC/C=C/CC1CC(=O)OC1=O (stereo not given) | inactive
Cc1cc(C(C)(C)C)c(O)c(C(C)(C)C)c1 | inactive
OCC(CO)N[C@H]1C[C@](O)(CO)[C@@H](O)[C@H](O)[C@H]1O | inactive
CC(=O)C1=C(C)[C@@H]2C[C@@]3(C1)[C@H](C)CC[C@H]3C2(C)C | inactive
CC(C)CCOC(=O)c1ccc(N(C)C)cc1 | inactive
[Cl][In]([Cl])[Cl] | inactive
N[C@@H]1CONC1=O | inactive
CN(C)c1ccc2nc3ccc(=[N+](C)C)cc-3sc2c1 | inactive
CCOc1ccccc1C(N)=O | inactive
Oc1c(Cl)cc(Cl)cc1Sc1cc(Cl)cc(Cl)c1O | inactive
Cc1ccc(S(=O)(=O)Oc2ccc(N=Nc3ccc(-c4ccc(N=Nc5c(O)ccc6cc(S(=O)(=O)O)cc(S(=O)(=O)O)c56)c(C)c4)cc3C)cc2)cc1 | inactive
CCCCC(CC)COC(=O)CC(C(=O)OCC(CC)CCCC)S(=O)(=O)O (stereo not given) | inactive
CCOC(=O)C(C)C(C)=O (stereo not given) | inactive

SMILES | Potency
COC(=O)/C=C/c1ccccc1 | inactive
O=C(Oc1ccccc1)c1ccccc1O | inactive
c1ccc2c(c1)CCCC2C1=NCCN1 (stereo not given) | inactive
CN1C(=O)c2ccc([N+](=O)[O-])cc2C1=O | inactive
CC(=O)CC(=O)Nc1ccc2[nH]c(=O)[nH]c2c1 | inactive
Nc1cc(Cl)c(-c2cc(Cl)c(N)cc2Cl)cc1Cl | inactive
CC(=O)O[C@]1(C(C)=O)CC[C@H]2[C@@H]3C[C@H](C)C4=CC(=O)CC[C@]4(C)[C@H]3CC[C@@]21C | inactive
CCCCCC(=O)O[C@]1(C(C)=O)CC[C@H]2[C@@H]3CCC4=CC(=O)CC[C@]4(C)[C@H]3CC[C@@]21C | inactive
Cc1cccc(O)c1C | inactive
O=Cc1ccc(Cl)cc1 | inactive
CC(C(O)c1ccc(O)cc1)N1CCC(Cc2ccccc2)CC1 (stereo not given) | inactive
CCN(CC)c1ccc2c(C)cc(=O)oc2c1 | inactive
COc1ccc(CCN2CCC(Nc3nc4ccccc4n3Cc3ccc(F)cc3)CC2)cc1 | 11.1 µM (active)
CN(C)c1ccc(C(=C2C=CC(=[N+](C)C)C=C2)c2ccccc2)cc1 | 5.96 µM (active) and 3.35 µM (active)
Cc1cccc2n[nH]nc12 | inactive
CC(COc1ccccc1)N(CCCl)Cc1ccccc1 (stereo not given) | inactive
C=C(C)C1CC=C(C)C(OC(C)=O)C1 (stereo not given) | inactive
Cc1cc(OCCOCC[N+](C)(C)Cc2ccccc2)ccc1C(C)(C)CC(C)(C)C | inactive
O=C(O)CCc1ccccc1 | inactive
c1ccc2c(c1)-c1cccc3c1c-2cc1ccccc13 | inactive
